The target of experiment [1] is Luciferin 4-monooxygenase (Photinus pyralis) (UniProt P08659). Kind of experiment: Primary firefly luciferase (FLuc) qHTS assay for identification of artifact compounds. (AID 1845220). Also: nearly all actives have a fitted effect of over 60% in size. The note with it: purified firefly luciferase, luminescence, 5 min; series mostly up to 54.1 µM. In short, it runs like this: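 D-luciferin and ATP (10 uM each, final) in Tris acetate buffer pH 7.6 were incubated with compounds for 15 min at room temperature. The reaction was started with 10 nM Photinus pyralis luciferase and luminescence read after 5 min. Percent inhibition was fitted to a 4-parameter Hill equation.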

Experiment [2] can be described thus: Primary fluorescence-based thiol-reactive (MSTI) qHTS assay for identification of artifact compounds. (AID 1845221). Also: nearly all actives have a fitted effect of over 65% in size. Also: potency is read from the fitted curve at half-maximal effect. The note with it: MSTI thiol-reactivity probe, 1 h; series mostly up to 53.8 µM. In short, it runs like this: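 MSTI probe at 4 uM final in 2% DMSO/PBS pH 7.4; compounds, 1 h at room temperature in dark. Fluorescence Ex/Em 525/598 nm, normalised to Acetyl-MSTI and MSTI, fitted to 4-parameter Hill.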

Experiment [3] deals with Nanoluciferase (engineered Oplophorus gracilirostris luciferase). The experiment in a line: Primary Nanoluciferase (NLuc) qHTS assay for identification of artifact compounds. (AID 1845222). Also: potency is read from the fitted curve at half-maximal effect. The following applies: NLuc-conditioned medium, Nano-Glo luminescence, 5 min; series mostly up to 54.1 µM. In a few lines: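 Diluted conditioned medium from NLuc-expressing S16 cells treated with compounds for 15 min at room temperature, then Nano-Glo substrate added; luminescence read after 5 min. Percent inhibition versus no-enzyme and DMSO controls fitted to 4-parameter Hill equation.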

Experiment [4] is described as follows: Primary redox qHTS assay for identification of artifact compounds. (AID 1845223). The note with it: Amplex Red/HRP redox cycling with DTT, fluorescence; series mostly up to 53.8 µM. In a few lines: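 Amplex Red (25 uM) and HRP (250 mU/mL) in HBSS, with compounds for 15 min, then 250 uM DTT for 30 min, room temperature, dark. Fluorescence 525/598 nm read; normalized to DMSO and 10 uM DA3003; Hill fit.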

Experiment [5] deals with Phospholipid hydroperoxide glutathione peroxidase GPX4 (Homo sapiens) (UniProt P36969). The experiment in a line: Primary qHTS Assay for Inhibitors of Recombinant Selenoprotein Glutathione Peroxidase 4 (GPX4) (AID 1845192). Also: nearly all actives have a fitted effect of over 65% in size. Also: potency is read from the fitted curve at half-maximal effect. The following applies: recombinant GPX4, GR-coupled NADPH fluorescence, 15 min; series mostly up to 50 µM. In a few lines: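 GR-coupled assay: recombinant GPX4 preincubated 30 min with compound at room temperature; final 200 nM GPX4, 1 mM GSH, 0.5 mM cumene hydroperoxide, 0.5 mM NADPH, 100 nM GR, 0.01% BSA, pH 7.5 Tris. NADPH fluorescence (340/450 nm) read at 0 and 15 min.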

Values without a mark were called inactive. Records with an inconclusive call do not appear. Activity calls are given as the source filed them. Calls follow the shape of the dose curve; as a rule, active = well fitted curve in the direction sought with a large enough effect; inconclusive = small, poorly fitted or top-dose-only effect, or another doubt; inactive = no such curve, though single readings can be large; an effect the other way counts as inactive or inconclusive. Where a SMILES comes first, the peptide text is derived from it. The star is where a group is joined. AFC = O=c1cc(C(F)(F)F)c2ccc(N*)cc2o1

Chain of Phospholipid hydroperoxide glutathione peroxidase GPX4 (Homo sapiens) (P36969 whole entry, looked up): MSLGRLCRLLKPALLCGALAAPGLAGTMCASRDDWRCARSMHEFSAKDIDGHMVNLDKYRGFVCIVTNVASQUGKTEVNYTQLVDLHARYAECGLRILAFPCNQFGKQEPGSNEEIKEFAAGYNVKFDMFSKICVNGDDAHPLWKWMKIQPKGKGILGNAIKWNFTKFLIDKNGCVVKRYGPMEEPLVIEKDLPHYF

Take `CC(=O)N[C@@H](Cc1c[nH]c2ccccc12)C(=O)N[C@@H](CCC(=O)O)C(=O)N[C@@H](Cc1cnc[nH]1)C(=O)N[C@@H](CC(=O)O)C(=O)Nc1ccc2c(C(F)(F)F)cc(=O)oc2c1` (Ac-WEHD-{AFC}): the Potency result in experiment [1], in experiment [2], in experiment [3] and in experiment [4] was “inactive” each time.
`COc1ccc2cc(C(C)C(=O)Oc3ccc(C(N)=S)cc3)ccc2c1` (stereo not drawn): the Potency entry in experiment [1], in experiment [2], in experiment [3] and in experiment [4] was “inactive” throughout.
Consider `NCc1c[nH]c(=S)n1[C@@H]1CCc2c(F)cc(F)cc2C1`, for which the Potency entry in experiment [1], in experiment [3] and in experiment [4] was “inactive” throughout.
As for `CCCNc1ccc2ncc(-c3ccc4[nH]ncc4c3)n2n1`, the Potency result in experiment [1], in experiment [3] and in experiment [4] was “inactive” each time.
For `CCC1=CC2CN(C1)Cc1c([nH]c3ccccc13)[C@@](C(=O)OC)(c1cc3c(cc1OC)N(C)[C@H]1[C@@](O)(C(=O)OC)[C@H](OC(C)=O)[C@]4(CC)C=CCN5CC[C@]31[C@@H]54)C2` (stereo partly drawn), the Potency result in experiment [5], in experiment [1] and in experiment [3] was “inactive” each time.
In the case of `CC1=C(COC2OC(CO)C(O)C(O)C2O)C(C(CO)C(=O)O)CC1` (stereo not drawn), the Potency result in experiment [5], in experiment [1], in experiment [3] and in experiment [4] was “inactive” throughout.
Take `CCOc1ccc(NC(=S)N2CCC(C(O)(c3ccccc3)c3ccccc3)CC2)cc1`: the Potency result in experiment [1], in experiment [2], in experiment [3] and in experiment [4] was “inactive” in each case.
On to `Cc1ccc(-c2ccc3c(ccc4sc5c(c43)NC[C@@H](C)NC5=O)n2)cn1`, for which the Potency entry in experiment [1], in experiment [2], in experiment [3] and in experiment [4] was “inactive” each time.
On to `Cc1cc(=O)oc2c(C=O)c(O)ccc12`, for which the Potency entry in experiment [1], in experiment [3] and in experiment [4] was “inactive” in each case.
For `O=C1NC(Cc2c[nH]c3ccccc23)C(=O)NC1Cc1c[nH]c2ccccc12` (stereo not drawn), the Potency result in experiment [5], in experiment [1], in experiment [3] and in experiment [4] was “inactive” in each case.
Turning to `COc1cc2nc(N3CCC(N4CCCCC4)CC3)nc(NC3CCCCCC3)c2cc1OC`, the Potency result in experiment [1], in experiment [2], in experiment [3] and in experiment [4] was “inactive” each time.
For `COC(=O)Cc1cc2c(c([N+](=O)[O-])c1)N(C(=O)CC[C@H](N)C(=O)O)CC2`, the Potency entry in experiment [5], in experiment [1], in experiment [3] and in experiment [4] was “inactive” each time.
As for `Cc1ccc(S(=O)(=O)Cc2nc(-c3ccc(C(=O)NCc4cccnc4)cc3)oc2C)cc1`, the Potency result in experiment [1], in experiment [2], in experiment [3] and in experiment [4] was “inactive” each time.
With `OC1CCC(Nc2ncc3nc(Nc4c(F)cc(F)cc4F)n([C@H]4CCOC4)c3n2)CC1` (stereo partly drawn), the Potency in experiment [5] is 20.2 µM (active). Also, the Potency entry in experiment [1], in experiment [3] and in experiment [4] was “inactive” throughout.
In the case of `CC(=O)SCC(=O)c1ccc(NS(=O)(=O)c2ccc(OCCCN(C)C)cc2)nc1`, the Potency entry in experiment [5], in experiment [1], in experiment [3] and in experiment [4] was “inactive” throughout.
Regarding `CC1=CC(=O)CC(C)(C)C1CCC(C)O[C@@H]1O[C@H](CO[C@@H]2OC[C@@H](O)[C@H](O)[C@H]2O)[C@@H](O)[C@H](O)[C@H]1O` (stereo partly drawn), the Potency entry in experiment [5], in experiment [3] and in experiment [4] was “inactive” each time.
In the case of `CN(CCc1ccc(Nc2ncc(-c3cccnc3)s2)cc1)Cc1ccccc1`, the Potency entry in experiment [5], in experiment [1] and in experiment [3] was “inactive” throughout.
For `CS(=O)(=O)NCC1CCC(Nc2nc3c(s2)CCSc2ccccc2-3)CC1` (stereo not drawn), the Potency entry in experiment [5], in experiment [1], in experiment [3] and in experiment [4] was “inactive” in each case.
On to `COc1cc2nc(N3CCCC3)nc(NCCCCCN3CCCC3)c2cc1OC`, for which the Potency entry in experiment [1], in experiment [2], in experiment [3] and in experiment [4] was “inactive” throughout.
For `COc1ccc(C2COc3cc(O)ccc3C2)c(O)c1` (stereo not drawn), the Potency entry in experiment [5], in experiment [2], in experiment [3] and in experiment [4] was “inactive” in each case.
As to `CS(=O)(=O)c1ccc(-c2nnc(/C=C/c3nnc(-c4ccc(C#N)cc4)o3)n2-c2ccccc2Cl)nc1`, the Potency result in experiment [1], in experiment [2] and in experiment [4] was “inactive” in each case. Also, the Potency in experiment [3] was 12 µM (active).
For `O=C(OC[C@@]1(O)CO[C@@H](O[C@H]2[C@H](Oc3ccc(O)cc3)O[C@H](CO)[C@@H](O)[C@@H]2O)[C@@H]1O)c1ccc(O)cc1`, the Potency entry in experiment [5], in experiment [1] and in experiment [3] was “inactive” in each case.
With `CNC(=O)c1cccc(-c2ccc3c(N4CCOC[C@@H]4C)nc(N4CCOC[C@@H]4C)nc3n2)c1`, the Potency entry in experiment [5], in experiment [2], in experiment [3] and in experiment [4] was “inactive” in each case.
As for `C/C=C/C(O)C1OC(=O)CC1Nc1ccc(C(=O)O)cc1` (stereo not drawn), the Potency entry in experiment [5], in experiment [1] and in experiment [3] was “inactive” each time.
Take `CCc1cnn2c(NCc3ccc[n+]([O-])c3)cc(N3CCCCC3CCO)nc12` (stereo not drawn): the Potency result in experiment [5], in experiment [1] and in experiment [3] was “inactive” in each case.
Turning to `N#Cc1ccc(-c2cnc3[nH]cc(NC(=O)c4cccnc4)c3c2)cc1`, the Potency result in experiment [5], in experiment [1], in experiment [3] and in experiment [4] was “inactive” in each case.
On to `Cc1cnc(Nc2ccc(F)cc2Cl)nc1-c1c[nH]c(C(=O)NC(CO)c2cccc(Cl)c2)c1` (stereo not drawn), for which the Potency entry in experiment [1] and in experiment [3] was “inactive” throughout. For the same compound, the Potency in experiment [2] was 2.67 µM (active).
Turning to `O=C1CCC=CC1(O)C(=O)OCc1ccccc1O[C@@H]1O[C@H](CO)[C@@H](O)[C@H](O)[C@H]1O` (stereo partly drawn), the Potency entry in experiment [5], in experiment [1], in experiment [3] and in experiment [4] was “inactive” in each case.
As to `CC(Oc1ccc2[nH]nc(/C=C/c3cnn(CCO)c3)c2c1)c1c(Cl)cncc1Cl` (stereo not drawn), the Potency entry in experiment [5] and in experiment [3] was “inactive” throughout.
On to `CN(C)CCCCC(=O)Nc1ccc(NC(=S)NC(=O)c2ccc(C(C)(C)C)cc2)cc1`, for which the Potency entry in experiment [1], in experiment [2], in experiment [3] and in experiment [4] was “inactive” throughout.
